{"source": "PubChem BioAssay AID1220", "about": "(Sanford-Burnham Center for Chemical Genomics, 2008)", "note": "Hit rate of the full screen: of about 190,000 compounds, about 1,300 (0.68%) were called active. No stated cut-off is given here; in the data, active means inhibition above about 50%; inactive means the rest. The list comes from a sample in which actives are over-represented; it also holds similar structures and randomly drawn compounds.", "data": [{"target": "Mannose-6-phosphate isomerase (Homo sapiens) (UniProt P34949)", "sequence (P34949 whole entry, looked up)": "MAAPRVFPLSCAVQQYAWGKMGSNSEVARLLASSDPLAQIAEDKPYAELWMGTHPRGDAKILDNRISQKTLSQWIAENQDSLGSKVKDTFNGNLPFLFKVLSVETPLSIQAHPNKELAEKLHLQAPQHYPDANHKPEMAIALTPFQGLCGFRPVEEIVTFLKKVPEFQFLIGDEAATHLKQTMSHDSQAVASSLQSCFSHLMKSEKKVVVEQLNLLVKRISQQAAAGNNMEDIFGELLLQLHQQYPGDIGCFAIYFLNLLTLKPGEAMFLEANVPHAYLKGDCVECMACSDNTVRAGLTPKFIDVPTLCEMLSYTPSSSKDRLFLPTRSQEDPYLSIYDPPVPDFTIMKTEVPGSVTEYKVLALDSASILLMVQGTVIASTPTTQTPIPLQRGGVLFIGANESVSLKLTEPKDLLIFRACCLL", "test": "MPI inhibition at elevated mannose 6-phosphate – biochemical, fluorescence intensity, high mannose 6-phosphate, primary screen (AID 1220)", "settings": "recombinant PMI enzyme, coupled fluorescence intensity; at 20 µM; hits give high values", "values": [{"smiles": "Cc1nc(-c2ccncc2)sc1C(=O)Nc1ccc(Cl)cc1", "inhibition": "6.1% (inactive)"}, {"smiles": "Cc1ccc(C)c(-n2[nH]c3c4c(ccc3c2=O)C(=O)c2ccccc2C4=O)c1", "inhibition": "58% (active)"}, {"smiles": "COc1cc(/C=C(/C#N)c2nc3ccccc3[nH]2)ccc1Oc1ncccc1[N+](=O)[O-]", "inhibition": "11.5% (inactive)"}, {"smiles": "Oc1c(Cl)cc(Cl)cc1C=Nc1ccc(Br)cc1", "inhibition": "17.7% (inactive)"}, {"smiles": "CCCCCNCc1cccn1C", "inhibition": "-9.2% (inactive)"}, {"smiles": "CCN(CC)CCNC(=O)CSc1c2c(nc3cc(Cl)ccc13)CCCC2", "inhibition": "56.3% (active)"}, {"smiles": "CC(=O)Nc1ccc(C2(O)COc3ccccc3O2)cc1", "note": "(stereo unspecified)", "inhibition": "-2% (inactive)"}, {"smiles": "COc1cc(CNc2ccc(N3CCN(C(C)=O)CC3)cc2)ccc1OCc1ccc(F)cc1", "inhibition": "27% (inactive)"}, {"smiles": "COC(=O)C1=C(C)N(Cc2ccc(C)cc2)C(=O)/C1=C\\c1cc(OC)c(OC)c(OC)c1", "inhibition": "23.1% (inactive)"}, {"smiles": "CC1(C)CC(CC(=O)O)(c2ccc(F)cc2)CCO1", "note": "(stereo unspecified)", "inhibition": "3% (inactive)"}, {"smiles": "CN(C)S(=O)(=O)c1cccc(NC(=S)NC2CCCCC2)c1", "inhibition": "-2.3% (inactive)"}, {"smiles": "Cc1c(NC(=O)OCCSc2nc(N(C)C)nc(N(C)C)n2)sc(=S)n1C", "inhibition": "5.4% (inactive)"}, {"smiles": "Cc1cc(Cl)ccc1OCCCC(=O)N1CCCCC1", "inhibition": "-5.5% (inactive)"}, {"smiles": "CC(C)(C)c1ccc(NC(=O)CNC2CCCc3ccccc32)cc1", "note": "(stereo unspecified)", "inhibition": "-3.2% (inactive)"}, {"smiles": "CC(=O)NC1(C(F)(F)F)NC(=O)N(c2ccc(F)cc2)C1=O", "note": "(stereo unspecified)", "inhibition": "-10.2% (inactive)"}, {"smiles": "CN(c1ccccc1)S(=O)(=O)c1cccc(C(=O)OCC(=O)NCCCN2CCCC2=O)c1", "inhibition": "-7.4% (inactive)"}, {"smiles": "COc1ccc(S(=O)(=O)N2CCSC2c2ccc(OC)c(OC)c2)cc1", "note": "(stereo unspecified)", "inhibition": "-17.1% (inactive)"}, {"smiles": "CONC(=O)c1cc(OCC(F)(F)F)ccc1OCC(F)(F)F", "inhibition": "-7.9% (inactive)"}, {"smiles": "COCc1cc(/C=N\\NC(=O)COc2ccc(Cl)cc2)ccc1OC", "inhibition": "-2% (inactive)"}, {"smiles": "O=C(Nc1cccc(S(=O)(=O)Nc2ccccc2F)c1)c1ccc2ccccc2n1", "inhibition": "44.1% (inactive)"}, {"smiles": "COc1ccc([N+](=O)[O-])cc1NC(=O)CC(C)c1ccccc1", "note": "(stereo unspecified)", "inhibition": "14.4% (inactive)"}, {"smiles": "Cc1ccc(Cl)cc1NC(=S)N(CCCN1CCOCC1)Cc1ccco1", "inhibition": "-6.2% (inactive)"}, {"smiles": "CN(C)C(=S)SCC(=O)NCc1ccc(F)cc1", "inhibition": "10.8% (inactive)"}, {"smiles": "COc1ccc(NCc2cc3ccccc3[nH]c2=O)cc1", "inhibition": "59.2% (active)"}, {"smiles": "CCOC(=O)c1nn(-c2ccccc2)c(=O)c2c(N)scc12", "inhibition": "63.3% (active)"}, {"smiles": "O=C(Cc1ccc(Cl)cc1)NCCS(=O)c1ccc(Cl)cc1", "note": "(stereo unspecified)", "inhibition": "8% (inactive)"}, {"smiles": "COc1ccccc1NC(=O)NS(=O)(=O)c1ccc(C)cc1", "inhibition": "1.2% (inactive)"}, {"smiles": "Cc1cc(C)n(C(=O)CSc2nnc(SCC(=O)n3nc(C)cc3C)s2)n1", "inhibition": "-11.7% (inactive)"}, {"smiles": "Cc1ccc(NC2=C/C(=N/S(=O)(=O)c3cccs3)c3ccccc3C2=O)cc1C", "inhibition": "31.2% (inactive)"}, {"smiles": "Oc1ccc(NC(=S)Nc2ccccc2)cc1", "inhibition": "16.4% (inactive)"}, {"smiles": "Oc1ccc(N=Cc2ccc(O)c(O)c2)cc1", "inhibition": "52.6% (active)"}, {"smiles": "COC(=O)C1Sc2[nH]c(=O)sc2C(c2ccc(Cl)cc2)C1C(=O)OC", "note": "(stereo unspecified)", "inhibition": "34.7% (inactive)"}, {"smiles": "O=c1[nH]c2ccccc2c2ccccc12", "inhibition": "3.6% (inactive)"}, {"smiles": "Cc1onc(-c2c(F)cccc2Cl)c1C(=O)OCC(=O)Nc1c(C)n(C)n(-c2ccccc2)c1=O", "inhibition": "-18.7% (inactive)"}, {"smiles": "CCCC(=O)NCCc1nc2ccccc2n1CC(=O)c1ccccc1", "inhibition": "4.9% (inactive)"}, {"smiles": "O=C(Nc1nc2ccc(F)cc2s1)C1CCN(S(=O)(=O)c2cc([N+](=O)[O-])ccc2Cl)CC1", "inhibition": "13.7% (inactive)"}, {"smiles": "Cc1ccc(N=Cc2cc3c(cc2O)OC(N)=C(C#N)C3c2ccccc2)cc1", "note": "(stereo unspecified)", "inhibition": "10.5% (inactive)"}, {"smiles": "CC(=O)Nc1ccc(NC2=C(Cl)C(=O)c3ccccc3C2=O)cc1", "inhibition": "57.8% (active)"}, {"smiles": "Cc1ccc2nc(C)/c(=N\\O)c(C)nc2c1", "inhibition": "2.2% (inactive)"}, {"smiles": "CCOC(=O)c1c(C)c(C(=O)NCc2cccnc2)c(C)n1CC", "inhibition": "108% (active)"}, {"smiles": "CN(C)/N=C/c1cc([N+](=O)[O-])ccc1O", "inhibition": "9.8% (inactive)"}, {"smiles": "O=C(/C(=N/N=C/c1ccc(O)c(O)c1O)c1ccccc1)c1ccccc1", "inhibition": "30.5% (inactive)"}, {"smiles": "O=c1[nH]c2cc3c(cc2cc1CN(CC1CCCO1)S(=O)(=O)c1ccccc1)OCCO3", "note": "(stereo unspecified)", "inhibition": "4.9% (inactive)"}, {"smiles": "Cc1ccc2nc(N3CCOCC3)c(C=O)c(=O)n2c1", "inhibition": "2.9% (inactive)"}, {"smiles": "CCc1ccccc1NC(=O)c1onc(C)c1Cl", "inhibition": "-3.2% (inactive)"}, {"smiles": "O=C(COc1ccc(Br)cc1)NCCO", "inhibition": "8.7% (inactive)"}, {"smiles": "NC(=O)NNC1=Nc2cccc3cccc1c23", "inhibition": "8.5% (inactive)"}, {"smiles": "COc1ccc(CN=CC2=C(O)CNC2=O)cc1OC", "inhibition": "-8.2% (inactive)"}, {"smiles": "O=C(O)c1cn(Cc2cccnc2)c(=O)c2ccccc12", "inhibition": "1.5% (inactive)"}, {"smiles": "N#CCCCN1C(=O)C(O)(CC(=O)c2ccc3c(c2)OCCO3)c2ccccc21", "note": "(stereo unspecified)", "inhibition": "11.1% (inactive)"}, {"smiles": "Nc1ccccc1C(=O)N=Nc1[nH]c(N)c2ccccc12", "inhibition": "9.9% (inactive)"}, {"smiles": "COc1ccc(CNS(=O)(=O)NCc2ccc(C)cc2)cc1", "inhibition": "-7.2% (inactive)"}, {"smiles": "OCCN1CCN(c2ncnc3nc[nH]c23)CC1", "inhibition": "10.7% (inactive)"}, {"smiles": "CCc1ccc(S(=O)(=O)ON2C(=O)c3ccccc3C2=O)cc1", "inhibition": "-11.4% (inactive)"}, {"smiles": "CC(=O)N1CCN(C2=Nc3cccc4cccc2c34)CC1", "inhibition": "52.4% (active)"}, {"smiles": "Cc1cc(C)cc(NC(=O)C2(c3cccs3)CCOCC2)c1", "inhibition": "3.6% (inactive)"}, {"smiles": "N=C(N)Cc1ccccc1Sc1ccccc1", "inhibition": "-7.9% (inactive)"}, {"smiles": "CN(C)C(=O)c1ccc2c(c1)n(C)c(=O)n2C", "inhibition": "-6.4% (inactive)"}, {"smiles": "Cc1nc2ccccn2c1C(=O)NN=C1CCCC1", "inhibition": "-5% (inactive)"}, {"smiles": "CN1CCN(C(=O)c2ccccc2NC(=O)C(C)(C)C)CC1", "inhibition": "10.4% (inactive)"}, {"smiles": "Cc1c(NC(=O)C2CCCCN2S(=O)(=O)c2ccc(Cl)cc2)c(=O)n(-c2ccccc2)n1C", "note": "(stereo unspecified)", "inhibition": "4.8% (inactive)"}, {"smiles": "N#CCCCN1C(=O)C(=C(C#N)C#N)c2ccccc21", "inhibition": "59.5% (active)"}, {"smiles": "c1ccc2c(c1)CCN(C1=Nc3cccc4cccc1c34)C2", "inhibition": "60.2% (active)"}, {"smiles": "O=C(N/N=C/c1cc([N+](=O)[O-])ccc1O)c1ccc2c(c1)OCCO2", "inhibition": "-16.7% (inactive)"}, {"smiles": "O=C(Cc1c(Cl)cccc1Cl)OCC(=O)N1CCc2ccccc2C1", "inhibition": "-1% (inactive)"}, {"smiles": "COc1ccc(-c2nnn(CC(=O)N(Cc3ccccc3Cl)C(C(=O)NCC3CCCO3)c3ccco3)n2)cc1OC", "note": "(stereo unspecified)", "inhibition": "23.8% (inactive)"}, {"smiles": "NC(=O)NC(=O)CC1S/C(=N/N=C2\\CSC(=O)N2)NC1=O", "note": "(stereo unspecified)", "inhibition": "50.5% (active)"}, {"smiles": "Cc1cc(N)n(-c2ccc(C(=O)O)cc2)n1", "inhibition": "2.1% (inactive)"}, {"smiles": "Cc1ccc(N)c2c1OCCC2=O", "inhibition": "57.7% (active)"}, {"smiles": "CCc1nnc(NC(=O)c2ccc(N(C)S(=O)(=O)c3ccccc3)cc2)s1", "inhibition": "-6.4% (inactive)"}, {"smiles": "N#C/C(=C\\c1ccc(O)c([N+](=O)[O-])c1)c1nc2ccccc2s1", "inhibition": "0.6% (inactive)"}, {"smiles": "Cc1ccc(C(=O)NNc2cc(N3CCCC3)nc(N3CCCC3)n2)cc1", "inhibition": "51.4% (active)"}, {"smiles": "Cc1nc(-c2ccccc2)cn(O)c1=O", "inhibition": "65.6% (active)"}, {"smiles": "CCn1c(SCC(=O)N2CCCCC2C)nc2ccsc2c1=O", "note": "(stereo unspecified)", "inhibition": "-3.6% (inactive)"}, {"smiles": "O=C(O)C1C2CCC(O2)C1C(=O)Nc1ccc(F)cc1", "note": "(stereo unspecified)", "inhibition": "-3.9% (inactive)"}, {"smiles": "CCN(CC)S(=O)(=O)c1cccc(C(=O)N/N=C/c2cccc(O)c2O)c1", "inhibition": "53.1% (active)"}, {"smiles": "O=C(O)CC1NC(=O)N(C2CCCCC2)C1=O", "note": "(stereo unspecified)", "inhibition": "-10% (inactive)"}, {"smiles": "Cc1cc(C)c(S(=O)(=O)c2ccccc2)c(Cl)n1", "inhibition": "5.7% (inactive)"}, {"smiles": "COc1cccc(NCCC(=O)c2cccc([N+](=O)[O-])c2)c1", "inhibition": "62.3% (active)"}, {"smiles": "COc1ccccc1/C=N/NC(=O)c1ccccc1Cl", "inhibition": "2.7% (inactive)"}, {"smiles": "CC(Sc1cccc[n+]1[O-])C(=O)Nc1ccc(Oc2ccccc2)cc1", "note": "(stereo unspecified)", "inhibition": "0% (inactive)"}, {"smiles": "COc1ccc(S(=O)(=O)N(C)CC(=O)Nc2ccc(C(N)=O)cc2)cc1OC", "inhibition": "-13.3% (inactive)"}, {"smiles": "CCN(CC)c1ncnc2sc(C(=O)N3CCN(c4ccccc4)CC3)c(C)c12", "inhibition": "6.5% (inactive)"}, {"smiles": "C/C(=N\\NC(=O)CN(c1ccccc1)S(=O)(=O)c1ccccc1[N+](=O)[O-])C(C)(C)C", "inhibition": "8.8% (inactive)"}, {"smiles": "COc1ccc(C2C(C(C)=O)=C(O)C(=O)N2CCCn2ccnc2)cc1", "note": "(stereo unspecified)", "inhibition": "-4% (inactive)"}, {"smiles": "Cc1cc(C)nc(SCc2ccc(C(=O)N/N=C/c3ccccc3C(=O)O)cc2)n1", "inhibition": "-6.2% (inactive)"}, {"smiles": "CCCC1C2CN(C(C)=O)CC=C2C(C#N)=C(N)C1(C#N)C#N", "note": "(stereo unspecified)", "inhibition": "-10.2% (inactive)"}, {"smiles": "COc1ccc(O)c(C=NCC(C)N=Cc2cc(OC)ccc2O)c1", "note": "(stereo unspecified)", "inhibition": "51.9% (active)"}, {"smiles": "CCOc1cc(/C=C2/C(=O)N(c3ccccc3)N=C2C)ccc1OC(=O)c1ccco1", "inhibition": "43.2% (inactive)"}, {"smiles": "COc1cc2c(C#N)c(N3CCOCC3)nc(N)c2c(N)n1", "inhibition": "22% (inactive)"}, {"smiles": "Cc1ccc2c(c1)/C(=N/N1C(=O)c3ccccc3C1=O)C(=O)N2", "inhibition": "8.4% (inactive)"}, {"smiles": "CNS(=O)(=O)c1cc(C(=O)OCC(=O)NC2CCCc3ccccc32)ccc1Cl", "note": "(stereo unspecified)", "inhibition": "9.4% (inactive)"}, {"smiles": "Cc1nn(-c2ccccn2)c2c1-c1nc(N3CCOCC3)ncc1CC2", "inhibition": "57.5% (active)"}, {"smiles": "S=C(Nc1ccc(N2CCOCC2)cc1)Nc1ccc2snnc2c1", "inhibition": "41% (inactive)"}, {"smiles": "CC(C)(C)c1ccc2c(c1)N(CC(=O)O)C(=O)CO2", "inhibition": "-8.3% (inactive)"}, {"smiles": "O=C(CN1CCC(C(O)(c2ccccc2)c2ccccc2)CC1)Nc1ccccc1", "inhibition": "-1.7% (inactive)"}]}]}
